The whole screen tested about 5,500 compounds, of which about 2,000 (36%) were called active. Roughly 18% stayed inconclusive and do not appear here. Cut-off read from the data, not from the text of the source: active = normalized growth mostly below about 0.91 (no sharp cut-off); inconclusive = no clear call, values can overlap the other calls; inactive = mostly above about 0.92. The list shows a part of the results.
Assay: chemical genetic growth profiling, strain panel (AID 1159580);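 note: tested at 20 µM; growth read once vehicle control cultures reached saturation at 30 °C; 1 = growth at the plate median or of vehicle wells; lower values mean less growth of the strain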
Conditions: growth OD
[1] = S. cerevisiae deletion strains, locus YDR150W, strain NUM1, hits give low values
[2] = S. cerevisiae deletion strains, locus YPL055C, strain LGE1, hits give low values
[3] = S. cerevisiae deletion strains, locus YPL241C, strain CIN2, hits give low values

Measured: normalized growth

CSC(N)=NCCC[C@H](N)C(=O)O
inactive: S. cerevisiae deletion strains, locus YAL040C, strain CLN3, hits give low values 1.1 | S. cerevisiae deletion strains, locus YCL061C, strain MRC1 (second series), hits give low values 1.01 | [1] 1.02 | S. cerevisiae deletion strains, locus YDR363W, strain ESC2, hits give low values 0.997 | S. cerevisiae deletion strains, locus YER002W, strain NOP16, hits give low values 1.02 | S. cerevisiae deletion strains, locus YMR307W, strain GAS1, hits give low values 1 | S. cerevisiae deletion strains, locus YNL175C, strain NOP13, hits give low values 1.01 | S. cerevisiae deletion strains, locus YNL197C, strain WHI3, hits give low values 1 | S. cerevisiae deletion strains, locus YNL224C, strain SQS1, hits give low values 1 | S. cerevisiae deletion strains, locus YOR083W, strain WHI5 (second series), hits give low values 1 | [2] 1 | [3] 1.01

COc1ccc(OC)c(S(=O)(=O)N2CCc3cc(OC)c(OC)cc3C2C)c1 (stereo unspecified)
inactive: S. cerevisiae deletion strains, locus YAL013W, strain DEP1, hits give low values 1 | S. cerevisiae deletion strains, locus YBR229C, strain ROT2, hits give low values 0.998 | S. cerevisiae deletion strains, locus YCL061C, strain MRC1, hits give low values 0.994 | S. cerevisiae deletion strains, locus YDL101C, strain DUN1, hits give low values 0.972 | S. cerevisiae deletion strains, locus YDL134C, strain PPH21, hits give low values 0.992 | [1] 0.909 | S. cerevisiae deletion strains, locus YEL061C, strain CIN8, hits give low values 0.998 | S. cerevisiae deletion strains, locus YGR078C, strain PAC10, hits give low values 0.99 | S. cerevisiae deletion strains, locus YHR030C, strain SLT2, hits give low values 0.996 | S. cerevisiae deletion strains, locus YHR087W, strain rtc3, hits give low values 1.03 | S. cerevisiae deletion strains, locus YJL187C, strain SWE1, hits give low values 1.01 | S. cerevisiae deletion strains, locus YJR043C, strain POL32, hits give low values 0.973 | S. cerevisiae deletion strains, locus YJR075W, strain HOC1, hits give low values 0.999 | S. cerevisiae deletion strains, locus YKL190W, strain CNB1, hits give low values 0.984 | S. cerevisiae deletion strains, locus YLR039C, strain RIC1, hits give low values 0.948 | S. cerevisiae deletion strains, locus YLR058C, strain SHM2 (second series), hits give low values 1.02 | S. cerevisiae deletion strains, locus YLR085C, strain ARP6, hits give low values 1.02 | S. cerevisiae deletion strains, locus YLR262C, strain YPT6, hits give low values 1.02 | S. cerevisiae deletion strains, locus YML094W, strain GIM5, hits give low values 1.03 | S. cerevisiae deletion strains, locus YMR219W, strain ESC1, hits give low values 1 | S. cerevisiae deletion strains, locus YMR263W, strain SAP30, hits give low values 1.01 | S. cerevisiae deletion strains, locus YNL153C, strain GIM3, hits give low values 0.994 | S. cerevisiae deletion strains, locus YNL298W, strain CLA4 (second series), hits give low values 0.993 | S. cerevisiae deletion strains, locus YNL322C, strain KRE1, hits give low values 1 | S. cerevisiae deletion strains, locus YNR030W, strain Alg12, hits give low values 1 | [2] 1.02 | [3] 0.996 | S. cerevisiae deletion strains, locus YPR135W, strain CTF4, hits give low values 0.947 | S. cerevisiae strains, strain wild type, hits give low values 0.972
